Source: PubChem
An excerpt weighted towards active compounds, which were near 5.7% of everything screened.
KB-V1 cytotox: KB-V1 MDR subline cytotoxicity | KB-V1 MDR cells viability, CellTiter-Glo, 72 h | Potency, µM (highest dose often 46.1 µM), most hits filed as cytotoxic | hit rate 3.4% among 400,000; further: potency means the concentration at half of the fitted maximal effect; nearly all actives have a fitted effect of over 60% in size
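Readout: CellTiter-Glo luminescence, 10 min after addition. Cells: KB-V1 MDR subline, 72 h at 37 degrees C with compound. Analysis: corrected, normalized data fitted to concentration-effect curves.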
PI4K2A inh: PI4K2A (human) kinase inhibition; Q9BTU6; purified PI4K2A, ADP-Glo luminescence, 1 h; hits give low values; activity change, negative = inhibition, % at 76.9 µM; hit rate 0.13% among 420,000; AID 1346378; in the data active means activity change below about -50%; inconclusive means mostly about -30% to -49%;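 further: -100% = wells without enzyme as full effect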
Target sequence (Q9BTU6 whole entry, looked up): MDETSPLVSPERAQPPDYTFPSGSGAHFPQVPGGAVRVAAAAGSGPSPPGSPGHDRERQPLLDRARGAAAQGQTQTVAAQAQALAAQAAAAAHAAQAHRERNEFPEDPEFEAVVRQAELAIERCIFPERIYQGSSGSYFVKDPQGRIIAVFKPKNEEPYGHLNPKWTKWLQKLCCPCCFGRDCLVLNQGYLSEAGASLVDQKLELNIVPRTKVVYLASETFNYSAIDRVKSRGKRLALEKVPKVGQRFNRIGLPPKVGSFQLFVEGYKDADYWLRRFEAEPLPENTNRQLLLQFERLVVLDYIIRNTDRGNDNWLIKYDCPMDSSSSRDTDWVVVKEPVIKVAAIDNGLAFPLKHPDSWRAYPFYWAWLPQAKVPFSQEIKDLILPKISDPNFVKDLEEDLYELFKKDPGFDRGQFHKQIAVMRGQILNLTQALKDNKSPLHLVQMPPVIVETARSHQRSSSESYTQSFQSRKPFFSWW
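In this quantitative HTS, ADP production by PI4K2A was quantified luminescently after 1 h at ambient temperature; 100 microM adenosine served as plate-quality control.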
Giardia kill: Giardia lamblia killing | Giardia lamblia trophozoite viability | activity change, % at 7.66 µM, hits read low | hit rate 0.15% among 340,000; in the data active means activity change below about -80%; inconclusive means between about -30% and that limit;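 further: parasites exposed to compound for two days anaerobically before the ATP read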
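Killing of trophozoites was scored by loss of ATP luminescence after a 48 hrs anaerobic exposure to compounds at 37 deg C, using 100 cells per well.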
KB-3-1 tox: KB-3-1 parental cell cytotoxicity | Potency, µM (top dose mostly 46.1 µM), usual class: cytotoxic | KB-3-1 viability, CellTiter-Glo ATP luminescence, 72 h | hit rate 1.4% among 400,000; further: potency means the concentration at half of the fitted maximal effect; nearly all actives have a fitted effect of over 60% in size
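Cytotoxicity in the drug-sensitive parental line KB-3-1 was scored as loss of CellTiter-Glo luminescence following 72 h incubation with compound. Values come from curve fitting of normalized concentration-response data.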
Nrf2 block: blocks Nrf2 signaling; A549 ARE-Fluc reporter, luciferase luminescence, 18-24 h; Potency, µM (titrated, usually from 46 µM), without a hit: at the highest dose activity change, negative = inhibition, actives largely listed as inhibitors; hit rate 2.1% among 360,000; AID 504444; further: potency means the concentration at half of the fitted maximal effect; nearly all actives have a fitted effect of over 60% in size
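In this cell-based qHTS, ARE-driven firefly luciferase in A549 cells reports Nrf2 activity; the luminescent signal after BugLite lysis is the measured value, with a prior CellTiter-Fluor read for cell health.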
A549 viability: kills or reduces viability of A549 cells in Nrf2 counter-screen | A549 ARE-Fluc cells, CellTiter-Fluor viability, 18-24 h | Potency, µM (series often up to 46 µM), without a hit: at the top dose activity change, negative = cytotoxicity, actives largely listed as inhibitors | hit rate 0.16% among 390,000 | AID 504648; further: potency means the concentration at half of the fitted maximal effect
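A549 ARE-Fluc cells in 5% FBS OPTI-MEM, 5000 cells/well, rested 2 h then exposed to compounds in concentration-response for 18-24 h at 37 °C. Viability by CellTiter-Fluor fluorescence (Ex 405/Em 525) after 30 min; luciferase luminescence (BugLite, 15 min, RT) read afterwards.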
Starred values were filed as active, the others as inactive; i = inactive; ? = inconclusive; . = no result given; ! = a repeat was not active. Unless noted, the call rests on the fitted dose curve; in most records, active means well fitted curve in the direction sought with a large enough effect; inconclusive means small, poorly fitted or top-dose-only effect, or another doubt; inactive means no such curve, though single readings can be large; an effect the other way counts as inactive or inconclusive. Unless noted, on the % scale 0 is the no-effect control and ±100 the full control effect.

SMILES	KB-V1 cytotox	PI4K2A inh	Giardia kill	KB-3-1 tox	Nrf2 block	A549 viability
CS(=O)(=O)c1ccc(C(=O)OCC(=O)NCC2CCCO2)cc1[N+](=O)[O-] (stereo not given)	i	.	-3	i	-3%	-2%
c1nc(NCCCN2CCCCC2)c2cc(-c3ccc4c(c3)OCO4)ccc2n1	i	.	.	?	0%	-6%
CCN(CC)S(=O)(=O)c1cc(NC(=O)C(C)OC(=O)c2[nH]c(C)c(C(C)=O)c2C)ccc1C (stereo not given)	21µM*	-6	2	?	12µM*	-18%
Cc1ccccc1-n1cnc2c(sc3nc(N4CCOCC4)c4c(c32)CCCC4)c1=O	?	-2	9	i	21µM*	-17%
CCN(Cc1ccccc1)C(=O)c1cccc(OC2CCN(C(=O)C3CC3)CC2)c1	i	-6	-11	i	?	1%
COc1ccc(C=NN=C2c3ccccc3-c3ccccc32)cc1O	?	-1	-6	i	5%	-9%
COc1ccc(C(=O)C[C@@H]2OC[C@H](C)N2S(=O)(=O)c2ccc(C)cc2)cc1OC	?	2	.	i	.	.
O=C(Nc1ccc(Cl)c(Cl)c1)C1CCCN1S(=O)(=O)c1cccc2cccnc12 (stereo not given)	.	-6	.	.	.	.
Cc1ccc(NC(=S)N/N=C/c2ccc(OCCC(C)C)cc2)c(C)c1	16µM*	2	-3	i	0%	13%
CCn1c(COc2ccc(Cl)cc2)nnc1SCc1ccc(C#N)cc1	i	-8	10	i	?	1%
NC(=O)c1ccsc1NC(=O)COC(=O)c1ccc([N+](=O)[O-])o1	i	19	22	i	6%	-1%
CCOc1ccccc1NC(=O)C(=O)N/N=C/c1ccc([N+](=O)[O-])cc1	i	4	-10	i	2%	3%
NC(=O)c1ccccc1NC(=O)c1ccccc1Cl	i	82	-7	i	9%	7%
CN(C)S(=O)(=O)Oc1ccc(C(=O)Nc2cccc(C(F)(F)F)c2)cc1	i	3	14	?	23µM*	?
CN(C(=O)C(C)(C)C)c1ccc(OCC(=O)N2CCc3ccccc3C2)cc1	4.6µM*	4	12	?	10µM*	-1%
COC(=O)[C@]12C[C@H](CC(=O)N3CCCC3)C(=O)N(Cc3cccc4ccccc34)C1=C[C@H](C(C)(C)C)O[C@@H]2C	.	4	.	.	.	.
COc1ccccc1C1=Nn2c(nnc2-c2cccc(OC)c2OC)SC1	.	.	.	.	-7%	8%
COCc1cc(=O)[nH]c(Nc2nc3ccccc3o2)n1	i	-7	-13	7.1µM*	?	?
Cc1ccc(S(=O)(=O)N(Cc2nc(-c3cccc(C)c3)no2)C2CCCCC2)cc1	.	2	.	.	-12%	9%
O=C1C(c2ccncc2)N(CCC2=CCCCC2)C(=O)CN1C1CCCCC1 (stereo not given)	11µM*	-5	14	i	.	9%
O=C1CCc2cc(Cl)c(S(=O)(=O)Nc3ccc(Cl)c(Cl)c3)cc2N1	i	.	.	i	0%	13%
CN(C)c1ccc(-c2nn3c(-c4ccco4)nnc3s2)cc1	.	-1	.	.	.	.
CCOC(=O)N1C(=O)C[C@](Sc2ccc(OC)cc2)(C(=O)N2CCOCC2)[C@H]1c1ccc(OC)cc1	.	-3	.	.	.	.
O=C(CCNC(=O)c1ccc([N+](=O)[O-])cc1)Nc1ccc(Cl)c(S(=O)(=O)N2CCOCC2)c1	?	1	-22	i	23µM*	2%
O=S(=O)(c1ccc(N2CC=C(c3ccccc3)CC2)nc1)N1CCCC1	8.2µM*	3	0	?	?	-2%
SMILES	KB-V1 cytotox	PI4K2A inh	Giardia kill	KB-3-1 tox	Nrf2 block	A549 viability
CCCOP(=O)(c1ccc(N(C)C)cc1)C(Nc1ccccc1)c1ccc(C)cc1 (stereo not given)	21µM*	-22	8	i	?	-28%
Cc1ccc(-c2csc(NC(=O)CCNC(=O)c3ccccc3Cl)n2)cc1	i	5	16	i	23µM*	-6%
CN(C)c1ccc(C2C=Cc3ccccc32)c2ccccc12 (stereo not given)	i	.	.	i	.	.
C/C(=N\NC(=O)Cc1ccccc1)c1ccc(Br)s1	i	-3	-7	i	4%	0%
CCCCn1c(SCC(=O)N2CCN(c3ccccc3)CC2)nc2ccsc2c1=O	8.2µM*	10	5	i	?	-15%
Oc1[nH]c2ccccc2c1C=Nc1ccc2c(c1)OCCO2	16µM*	-2	-23	i	?	?
CCOc1ccc(/C=C/[N+](=O)[O-])c2ccccc12	18µM*	37	-16	?	26µM*	?
CCCCCCC(O)(c1ccc(OC)cc1)C(CN1CCOCC1)c1ccccc1 (stereo not given)	?	-2	-7	18µM*	3%	2%
O=c1[nH][nH]c(=S)n1C1CCCCC1	i	0	3	i	-1%	-6%
Cc1cccc(NC(=O)CN2CCc3cc4c(cc3C2C)OCCCO4)c1 (stereo not given)	i	-22	-12	i	23µM*	-17%
COc1ccc(Cc2[nH]n3c(=O)cc(C)nc3c2-c2ccccc2)cc1	i	5	-27	?	?	-3%
O=c1c2ccc(Cl)cc2[nH]c(=S)n1Cc1cccnc1	18µM*	-2	5	i	-9%	-4%
COc1ccc(S[C@]2(C(=O)N3CCN(c4ncccn4)CC3)CC(=O)N(P(=O)(OC)OC)[C@@H]2c2ccc(OC)cc2)cc1	.	-2	.	.	.	.
Cc1ccccc1S(=O)(=O)Cc1ccc(C(=O)N2CCN(c3cccc(C)c3C)CC2)o1	5.8µM*	-2	-5	5.2µM*	10µM*	?
CCc1ccc(CCNC(=O)OC2CC3CC2[C@H]2CCCCN2C3)cc1 (stereo not given in full)	.	0	.	.	.	.
